High-throughput results from PubChem BioAssay.
Only some compounds are listed: those with a hit (about 2.9% of all), similar ones and a draw of the others.
PAFAH1B2 inh – inhibitors of human PAFAH1B2 | recombinant PAFAH1B2, FP-rhodamine activity probe, fluorescence polarization | hit rate 1.2% among 340,000 | inhibition, % at 3.39 µM;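 active = inhibition above the mean of all tested compounds plus 3 SD, cut at about 24% in these data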;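 also: 0% = enzyme with DMSO and 100% = wells lacking PAFAH1B2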
Target sequence (P68402 whole entry, looked up): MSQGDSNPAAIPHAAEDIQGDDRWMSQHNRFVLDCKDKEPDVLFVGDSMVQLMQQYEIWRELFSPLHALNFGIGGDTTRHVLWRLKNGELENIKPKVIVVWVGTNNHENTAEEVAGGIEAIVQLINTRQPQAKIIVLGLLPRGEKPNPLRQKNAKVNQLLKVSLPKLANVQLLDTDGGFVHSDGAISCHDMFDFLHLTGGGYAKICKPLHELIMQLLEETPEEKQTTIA
pPAFAH inh – inhibitors of human plasma PAF acetylhydrolase (pPAFAH) | Q13093 | recombinant pPAFAH, FP-rhodamine probe fluorescence polarization | inhibition, % at 3.39 µM | hit rate 1.5% among 330,000;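 active = inhibition above the mean inhibition across the screen plus 3 SD, cut at about 25% in these data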;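 also: inhibitors block binding of the rhodamine activity-based probe so polarization drops; 0% = enzyme with DMSO and 100% = wells lacking pPAFAH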
Fam108B inh – blocks mouse Fam108B hydrolase in RBBP9 counter-screen | recombinant Fam108B, FP-Rh probe fluorescence polarization | AID 1947 | inhibition, % at 9.51 µM | hit rate 0.33% among 300,000;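 active = inhibition above the screen mean inhibition plus 3 SD, computed separately per campaign, cut at about 18% in these data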;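 also: inhibitors lower polarization as less probe binds the enzyme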
PME-1 inh – blocks human protein phosphatase methylesterase 1 | Q9Y570 | recombinant PME-1, FP-Rh probe fluorescence polarization | inhibition, % at 5.9 µM | hit rate 0.53% among 320,000 | AID 2130;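 active = inhibition above the campaign mean of all compounds plus 3 SD, cut at about 26% in these data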;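 also: competitive labeling of PME-1 active site by serine hydrolase directed probe; 0% = PME-1 with DMSO and 100% = wells lacking PME-1 enzyme; inhibitors block probe labeling so polarization falls and inhibition rises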
Target sequence (Q9Y570 whole entry, looked up): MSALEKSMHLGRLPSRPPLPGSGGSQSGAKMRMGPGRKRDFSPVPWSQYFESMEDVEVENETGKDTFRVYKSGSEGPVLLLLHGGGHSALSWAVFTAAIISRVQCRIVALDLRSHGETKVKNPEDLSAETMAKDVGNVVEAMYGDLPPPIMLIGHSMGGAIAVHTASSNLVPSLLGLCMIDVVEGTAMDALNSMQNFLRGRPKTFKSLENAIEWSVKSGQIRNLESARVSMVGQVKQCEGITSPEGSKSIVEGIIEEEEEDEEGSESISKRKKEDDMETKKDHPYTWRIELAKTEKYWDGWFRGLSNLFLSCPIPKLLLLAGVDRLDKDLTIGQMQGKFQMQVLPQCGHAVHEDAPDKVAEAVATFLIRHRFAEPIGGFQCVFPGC
PAFAH2 inh – PAFAH2 (human) inhibition | Q99487 | recombinant PAFAH2, FP-rhodamine activity probe, fluorescence polarization | inhibition, % at 3.39 µM | hit rate 0.99% among 340,000;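 active = inhibition above the mean over all tested compounds plus 3 SD, cut at about 30% in these data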;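 also: inhibitors block probe labeling of enzyme so polarization drops; 0% = enzyme with DMSO and 100% = wells lacking PAFAH2 protein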
PAFAH1B3 FP inh – inhibitors of human PAFAH1B3. inhibition, % at 3.39 µM. recombinant PAFAH1B3, FP-rhodamine probe, fluorescence polarization. hit rate 0.28% among 340,000;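 active = inhibition above the screen-wide average of all tested compounds plus 3 SD, cut at about 25% in these data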;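 also: 0% = enzyme with DMSO only and 100% = wells lacking PAFAH1B3 protein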
PAFAH1B3 conf FP – PAFAH1B3 (human) inhibition, confirmed. inhibition, % at 3.39 µM. shares compounds with PAFAH1B3 FP inh. AID 493032. hit rate 30% among 390. recombinant PAFAH1B3, FP-Rh activity-based probe, fluorescence polarization;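 active = average inhibition over triplicate runs above the hit cutoff set in the earlier primary screen, cut at about 25% in these data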;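 also: 0% = enzyme with DMSO and 100% = wells lacking PAFAH1B3 protein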
Starred values were filed as active, the others as inactive; x = not tested or not shown; + = active, no number.

SMILES | PAFAH1B2 inh | pPAFAH inh | Fam108B inh | PME-1 inh | PAFAH2 inh | PAFAH1B3 FP inh | PAFAH1B3 conf FP
CCc1n[nH]c(=S)n1/N=C/c1ccc2c(c1)OCO2 | 1.6 | 9.4 | -4.0 | -1.5 | 2.6 | -3.8 | x
Cc1cc(NC2=CC(=O)C(=O)c3ccccc32)no1 | 10.8 | x | x | x | 20.4 | 33.2* | 34.1*
Cc1ccc(NC(=O)COC(=O)Cc2csc(-c3ccc(Cl)cc3)n2)cc1C | 7.7 | 10.9 | -0.3 | -9.1 | 6.9 | -2.3 | x
O=C(COc1ccc2c(-c3ccccc3)cc(=O)oc2c1)NCc1cccs1 | 3.7 | 1.2 | -1.8 | 2.7 | -3.0 | -1.4 | x
O=C(COC(=O)C12CC3CC(CC(O)(C3)C1)C2)NC(=O)NCc1ccco1 | -1.2 | 3.4 | -1.8 | -4.2 | -0.8 | 0.9 | x
CS(=O)(=O)N1CCc2cc(-c3csc(NC(=O)Cc4cccs4)n3)ccc21 | 3.4 | 16.1 | -6.6 | 0.4 | -5.8 | 36.1* | 5.0
COc1cccc(NC(=O)CN(C)C(=O)Cn2cnc3ccccc3c2=O)c1 | 0.5 | -2.9 | -0.3 | 5.0 | 5.0 | 5.6 | x
CSc1ccc(/C=N/Nc2cccc(C(=O)O)c2)cc1 | 21.8 | x | x | x | 19.7 | 32.7* | 25.8*
CC1(NC(=O)c2cc(Cl)nc3ccccc23)CCS(=O)(=O)C1 (stereo not given) | 3.1 | 1.4 | x | -0.2 | 5.3 | 35.3* | 8.9
CCOc1cc(NC(=O)C2CC2)c(OCC)cc1NC(=O)c1cc(OC)c(OC)c(OC)c1 | 2.3 | 2.7 | 0.4 | -2.1 | 4.8 | 9.4 | x
O=C(O)c1cccc(NC2=C(n3nnc4ccccc43)C(=O)c3ccccc3C2=O)c1 | 4.8 | -0.6 | 1.5 | 0.5 | 2.7 | 29.3* | 17.1
C=CCOc1ccc(Br)cc1/C=C1/SC(=Nc2ccc(C(=O)O)cc2)NC1=O | 9.9 | x | x | x | 0.2 | 31.1* | 21.5
O=c1c(=Nc2ccccc2O)c(=O)c2ccccc12 | 9.8 | 1.1 | 0.8 | -0.6 | 7.4 | 49.5* | 11.8
Cc1cc(SCc2ccc(Cl)cc2Cl)nc(=O)[nH]1 | 3.5 | 13.6 | 3.8 | -5.0 | 12.8 | -2.7 | x
CCc1cc(/C(Cc2csc(C)n2)=N/O)c(O)cc1O | 13.0 | 8.3 | 11.4 | 16.2 | 7.7 | 29.0* | 22.7
CCOc1ccc(-c2ccc(SC)nn2)cc1 | 4.0 | 3.7 | 0.4 | -5.0 | 1.6 | 0.9 | x
COc1ccccc1-c1nnc2n1N=C(c1ccc(O)c(O)c1)CS2 | 7.1 | 17.1 | 10.2 | 8.4 | 17.4 | 30.3* | 22.6
CC(=O)C(C(C)=O)C1(O)C(=O)c2ccccc2C1=O | 15.7 | -2.1 | 10.5 | 4.9 | -2.6 | 34.1* | 21.8
CCCN(CCC)CCCNC(=O)c1cn(CC)c2ccc(S(=O)(=O)N3CCc4ccccc4C3)cc2c1=O | 1.8 | 3.0 | -2.0 | 16.0 | -3.8 | 3.9 | x
O=C(O)c1cccc(N/N=C/c2ccc(OC(F)(F)F)cc2)c1 | 5.3 | 4.9 | 3.2 | 3.6 | 8.2 | 1.6 | x
COc1ccc(C)c2sc(N(CCN(C)C)C(=O)c3cccc(N4C(=O)CCC4=O)c3)nc12 | -2.7 | 6.3 | 0.6 | -0.8 | -3.5 | 3.8 | x
CCSc1nnc(NC(=O)c2cccc(S(=O)(=O)N(C)c3ccccc3)c2)s1 | 7.6 | 0.9 | -2.9 | 0.7 | -3.1 | -2.2 | x
COC(=O)CCC(=O)OC1(C)C(=O)C2=CN(CCc3ccccn3)C(c3ccc(OC)cc3)=CC2=C(Br)C1=O (stereo not given) | 0.6 | 19.9 | 1.2 | 2.3 | 13.0 | 29.9* | 4.4
O=C(Nc1nc(-c2ccncc2)cs1)c1ccc(F)cc1 | 10.2 | -4.8 | -3.0 | -4.0 | -6.1 | 6.4 | x
COc1cccc(/C=N/NC(=O)c2ccc([N+](=O)[O-])cc2Cl)c1O | 3.1 | 6.0 | 0.2 | -2.1 | 10.1 | 27.3* | 14.8
SMILES | PAFAH1B2 inh | pPAFAH inh | Fam108B inh | PME-1 inh | PAFAH2 inh | PAFAH1B3 FP inh | PAFAH1B3 conf FP
CCc1nnc(N/N=C/c2cc(Br)c(O)cc2O)n1N | 9.1 | 7.2 | 3.6 | -3.3 | 5.8 | 25.6* | 19.4
COc1ccc(S(=O)(=O)N2CCCCC2)cc1NC(=O)CCc1cc(OC)c(OC)c(OC)c1 | 1.3 | x | x | x | 9.0 | 7.0 | x
CCOc1ccccc1/C=C\c1nc(O)c([N+](=O)[O-])c(=O)[nH]1 | 4.6 | 7.9 | -0.7 | 0.2 | -5.4 | 28.3* | 18.5
CCc1c(C(=O)N/N=C/c2ccc(OCc3ccc(F)cc3)c(OC)c2)nnn1-c1nonc1N | 2.1 | -1.9 | -6.2 | -5.8 | -19.4 | 10.9 | x
Cc1[nH][nH]c(=O)c1C(c1ccc(-c2cccc(Cl)c2)o1)c1c(C)[nH][nH]c1=O | 12.6 | 7.4 | 5.7 | 1.6 | 17.8 | 46.2* | 19.2
CC(=O)c1c(C)[nH]c(C(=O)NC2=NCCS2)c1C | 7.0 | 2.5 | -0.1 | -0.6 | -2.9 | 1.5 | x
NC1=C(Br)C(=O)c2ncccc2C1=O | 15.9 | x | x | x | 24.8 | 58.5* | 40.9*
COCCNC(=O)Cn1ccc2cc(S(=O)(=O)N3CCCCCC3)ccc21 | 4.5 | 4.0 | -2.7 | 8.2 | -0.4 | 2.0 | x
COc1cc2sc3cc(NCCCN4CCOCC4)ccc3c(=O)c2cc1OC | 4.6 | 7.5 | x | x | 11.3 | 27.7* | 10.9
Cc1ccc(NC2=CC(=O)C(=O)c3ccccc32)cc1 | 7.7 | 9.2 | 11.7 | 15.3 | 4.2 | 25.5* | 20.7
O=C(NC1(O)C(=O)c2ccccc2C1=O)c1ccccc1 | 9.2 | 2.5 | 8.7 | 4.9 | 15.9 | 36.5* | 37.2*
COC(=O)c1ccc(-n2cncn2)c([N+](=O)[O-])c1 | 2.8 | 5.2 | -2.3 | -0.3 | 1.7 | 1.6 | x
Cc1cc(C)n2nc(SC(C)C(=O)Nc3ccc(Cl)cn3)nc2n1 (stereo not given) | -0.8 | 5.9 | 1.4 | 12.2 | 0.2 | 1.1 | x
C/C(=N/NS(=O)(=O)c1ccc(Cl)cc1)c1cccc(NC(=O)c2ccncc2)c1 | 4.2 | -4.6 | 4.7 | 2.8 | 0.5 | 0.7 | x
O=C1c2ccccc2C(=O)c2c1ccc(O)c2O | 5.7 | x | x | x | 12.3 | 30.0* | 20.1
CC(=O)c1ccc(NC2=C(N3CCOCC3)C(=O)c3ccccc3C2=O)cc1 | 3.5 | -7.6 | 1.6 | 7.9 | 24.5 | 30.7* | 8.6
Cc1ccc(Nc2ccccc2)cc1 | 7.2 | 6.5 | 0.3 | 3.5 | -3.9 | 18.0 | x
CCOC(=O)c1c[nH]c2c(C)cc(C)cc2c1=O | 7.5 | 7.2 | -1.3 | 0.4 | 4.5 | 10.6 | x
COc1ccc2nc(NNC(=O)c3cc(=O)c4ccccc4o3)sc2c1 | 2.7 | 24.2 | 1.2 | 6.7 | 11.4 | 28.8* | 22.8
COC(=O)CCC(=O)OC1(C)C(=O)C2=CN(CCCCO)C(c3ccc(OC)cc3)=CC2=C(Br)C1=O (stereo not given) | x | 7.5 | 4.0 | 5.9 | x | x | x
CCc1ccc(NC(=O)NNC(=O)c2ccc3ccccc3c2O)cc1 | 12.3 | x | x | x | -6.0 | 36.3* | 74.0*
C[C@@H]1C=C(C(=O)NCc2nc3ccccc3[nH]2)O[C@H](OCCCCO)C1 | -6.2 | -2.4 | -0.8 | -5.2 | -3.2 | + | 7.9
CCCc1cc(=O)n2[nH]c(NCc3c(F)cccc3Cl)nc2n1 | 5.8 | -1.4 | 2.4 | 2.9 | 2.5 | 0.5 | x
COc1cc(C)nc(N2CCCC(C(=O)NC3CCC(C)CC3)C2)n1 (stereo not given) | x | -1.9 | 1.9 | -1.1 | x | x | x
